Tests used:
[1] = molecular target: Serine/threonine-protein kinase MRCK alpha (Homo sapiens) (UniProt Q5VT25); settings: at 0.1 µM
[2] = molecular target: Serine/threonine-protein kinase MRCK alpha (Homo sapiens) (UniProt Q5VT25); settings: at 1 µM
[3] = molecular target: Serine/threonine-protein kinase MRCK beta (Homo sapiens) (UniProt Q9Y5S2); settings: at 0.1 µM
[4] = molecular target: Serine/threonine-protein kinase MRCK beta (Homo sapiens) (UniProt Q9Y5S2); settings: at 1 µM
[5] = molecular target: Ribosomal protein S6 kinase alpha-5 (Homo sapiens) (UniProt O75582); settings: at 0.1 µM
[6] = molecular target: Ribosomal protein S6 kinase alpha-5 (Homo sapiens) (UniProt O75582); settings: at 1 µM
[7] = molecular target: Ribosomal protein S6 kinase alpha-4 (Homo sapiens) (UniProt O75676); settings: at 0.1 µM
Chain of Ribosomal protein S6 kinase alpha-4 (Homo sapiens) (O75676 whole entry, looked up): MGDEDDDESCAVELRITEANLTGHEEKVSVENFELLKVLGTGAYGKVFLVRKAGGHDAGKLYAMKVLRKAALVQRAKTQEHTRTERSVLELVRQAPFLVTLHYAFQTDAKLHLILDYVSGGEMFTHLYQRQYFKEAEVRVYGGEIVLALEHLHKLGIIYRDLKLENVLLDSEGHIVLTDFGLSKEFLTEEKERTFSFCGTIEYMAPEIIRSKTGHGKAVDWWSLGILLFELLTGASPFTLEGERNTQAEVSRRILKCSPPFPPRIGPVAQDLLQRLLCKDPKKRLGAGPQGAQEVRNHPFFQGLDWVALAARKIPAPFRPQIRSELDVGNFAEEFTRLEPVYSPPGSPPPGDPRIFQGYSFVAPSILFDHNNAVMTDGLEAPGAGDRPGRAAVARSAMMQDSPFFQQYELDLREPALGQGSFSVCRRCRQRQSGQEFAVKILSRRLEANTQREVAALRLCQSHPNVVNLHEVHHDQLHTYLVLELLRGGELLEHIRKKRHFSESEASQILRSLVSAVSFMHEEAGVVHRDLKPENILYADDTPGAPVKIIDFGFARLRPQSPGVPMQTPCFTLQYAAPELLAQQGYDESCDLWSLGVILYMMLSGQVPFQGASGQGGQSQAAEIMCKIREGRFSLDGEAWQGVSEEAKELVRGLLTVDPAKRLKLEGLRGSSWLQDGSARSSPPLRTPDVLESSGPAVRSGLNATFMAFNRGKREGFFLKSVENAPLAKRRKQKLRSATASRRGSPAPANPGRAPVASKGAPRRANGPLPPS

[8] = molecular target: Ribosomal protein S6 kinase alpha-4 (Homo sapiens) (UniProt O75676); settings: at 1 µM
[9] = molecular target: Ribosomal protein S6 kinase beta-1 (Homo sapiens) (UniProt P23443); settings: at 0.1 µM
Chain of Ribosomal protein S6 kinase beta-1 (Homo sapiens) (P23443 whole entry, looked up): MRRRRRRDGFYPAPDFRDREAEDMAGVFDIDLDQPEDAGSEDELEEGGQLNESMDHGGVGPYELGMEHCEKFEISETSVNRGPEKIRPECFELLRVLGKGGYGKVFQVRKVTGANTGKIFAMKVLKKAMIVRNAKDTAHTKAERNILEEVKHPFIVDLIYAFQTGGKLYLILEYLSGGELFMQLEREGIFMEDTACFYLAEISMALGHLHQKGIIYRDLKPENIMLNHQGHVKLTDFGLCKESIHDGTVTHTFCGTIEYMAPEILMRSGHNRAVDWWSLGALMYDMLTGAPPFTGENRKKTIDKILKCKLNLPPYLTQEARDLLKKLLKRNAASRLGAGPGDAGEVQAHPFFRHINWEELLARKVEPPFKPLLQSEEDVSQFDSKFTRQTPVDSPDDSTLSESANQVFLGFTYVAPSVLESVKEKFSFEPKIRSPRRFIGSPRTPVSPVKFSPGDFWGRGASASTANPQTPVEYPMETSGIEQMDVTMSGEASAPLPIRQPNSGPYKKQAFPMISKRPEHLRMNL

[10] = molecular target: Ribosomal protein S6 kinase beta-1 (Homo sapiens) (UniProt P23443); settings: at 1 µM
[11] = molecular target: T1, 3-phosphoinositide-dependent protein kinase 1 (Homo sapiens) (UniProt O15530); settings: at 0.1 µM;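 also: values are mean inhibition of PDK1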
T1 sequence (whole entry): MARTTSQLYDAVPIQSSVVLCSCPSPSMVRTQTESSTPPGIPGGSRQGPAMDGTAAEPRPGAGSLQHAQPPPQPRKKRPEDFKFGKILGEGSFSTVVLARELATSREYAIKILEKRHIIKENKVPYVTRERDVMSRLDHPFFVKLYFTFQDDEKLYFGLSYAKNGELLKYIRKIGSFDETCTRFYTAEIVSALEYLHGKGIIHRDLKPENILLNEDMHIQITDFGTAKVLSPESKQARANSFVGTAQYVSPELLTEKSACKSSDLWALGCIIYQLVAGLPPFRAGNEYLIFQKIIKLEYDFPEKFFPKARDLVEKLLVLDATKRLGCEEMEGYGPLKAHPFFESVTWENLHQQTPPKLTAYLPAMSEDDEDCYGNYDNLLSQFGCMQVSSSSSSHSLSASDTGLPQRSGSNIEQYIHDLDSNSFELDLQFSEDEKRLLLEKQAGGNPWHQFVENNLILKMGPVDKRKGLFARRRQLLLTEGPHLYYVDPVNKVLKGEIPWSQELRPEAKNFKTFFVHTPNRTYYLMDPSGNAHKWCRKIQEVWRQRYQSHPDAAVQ

[12] = molecular target: cAMP-dependent protein kinase catalytic subunit alpha (Homo sapiens) (UniProt P17612); settings: at 0.1 µM
[13] = molecular target: cAMP-dependent protein kinase catalytic subunit alpha (Homo sapiens) (UniProt P17612); settings: at 1 µM
[14] = molecular target: Protein kinase C alpha type (Homo sapiens) (UniProt P17252); settings: at 0.1 µM
[15] = molecular target: Protein kinase C alpha type (Homo sapiens) (UniProt P17252); settings: at 1 µM
[16] = molecular target: Protein kinase C beta type (Homo sapiens) (UniProt P05771); settings: at 0.1 µM
Chain of Protein kinase C beta type (Homo sapiens) (P05771 2-671 limits assumed): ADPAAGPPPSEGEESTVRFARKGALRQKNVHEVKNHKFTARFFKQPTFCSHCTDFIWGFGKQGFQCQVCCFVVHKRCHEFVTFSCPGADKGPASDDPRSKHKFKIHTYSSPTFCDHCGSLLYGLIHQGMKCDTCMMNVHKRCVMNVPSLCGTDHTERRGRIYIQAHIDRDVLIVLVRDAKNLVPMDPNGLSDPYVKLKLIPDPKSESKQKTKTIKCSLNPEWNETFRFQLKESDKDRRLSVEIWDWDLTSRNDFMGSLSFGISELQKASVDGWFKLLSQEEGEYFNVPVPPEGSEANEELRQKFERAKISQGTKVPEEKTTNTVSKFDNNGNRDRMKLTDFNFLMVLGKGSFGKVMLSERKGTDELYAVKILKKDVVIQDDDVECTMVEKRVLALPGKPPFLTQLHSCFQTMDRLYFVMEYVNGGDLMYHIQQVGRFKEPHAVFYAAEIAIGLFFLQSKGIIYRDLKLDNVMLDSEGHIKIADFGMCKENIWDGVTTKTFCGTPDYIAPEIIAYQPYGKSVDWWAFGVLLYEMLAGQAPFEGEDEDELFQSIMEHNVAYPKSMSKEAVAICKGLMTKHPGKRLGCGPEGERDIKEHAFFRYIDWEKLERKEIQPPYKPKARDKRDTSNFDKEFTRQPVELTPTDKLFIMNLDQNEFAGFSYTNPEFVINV

[17] = molecular target: Protein kinase C beta type (Homo sapiens) (UniProt P05771); settings: at 1 µM
[18] = molecular target: Protein kinase C eta type (Homo sapiens) (UniProt P24723); settings: at 0.1 µM
Chain of Protein kinase C eta type (Homo sapiens) (P24723 whole entry): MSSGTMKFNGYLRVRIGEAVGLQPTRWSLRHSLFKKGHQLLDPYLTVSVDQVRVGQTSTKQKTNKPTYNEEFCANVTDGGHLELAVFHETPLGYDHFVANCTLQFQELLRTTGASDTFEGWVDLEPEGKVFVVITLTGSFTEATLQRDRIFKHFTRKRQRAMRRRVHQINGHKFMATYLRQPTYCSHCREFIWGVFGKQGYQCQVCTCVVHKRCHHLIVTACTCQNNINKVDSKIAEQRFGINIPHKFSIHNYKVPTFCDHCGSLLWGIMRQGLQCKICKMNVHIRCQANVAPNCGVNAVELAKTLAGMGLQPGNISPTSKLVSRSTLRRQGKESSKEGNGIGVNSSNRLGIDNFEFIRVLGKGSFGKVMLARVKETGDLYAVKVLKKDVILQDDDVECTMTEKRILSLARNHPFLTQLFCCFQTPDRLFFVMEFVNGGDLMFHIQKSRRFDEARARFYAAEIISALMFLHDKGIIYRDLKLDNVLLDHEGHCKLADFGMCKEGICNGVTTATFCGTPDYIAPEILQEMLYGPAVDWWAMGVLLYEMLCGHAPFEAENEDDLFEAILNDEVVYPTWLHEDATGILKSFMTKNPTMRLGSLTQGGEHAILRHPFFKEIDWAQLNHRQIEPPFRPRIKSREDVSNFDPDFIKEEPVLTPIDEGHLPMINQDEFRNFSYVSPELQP

[19] = molecular target: Protein kinase C eta type (Homo sapiens) (UniProt P24723); settings: at 1 µM
[20] = molecular target: Protein kinase C gamma type (Homo sapiens) (UniProt P05129); settings: at 0.1 µM;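 also: values are mean percent inhibition of PKC gamma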

Chain of Serine/threonine-protein kinase MRCK alpha (Homo sapiens) (Q5VT25 whole entry): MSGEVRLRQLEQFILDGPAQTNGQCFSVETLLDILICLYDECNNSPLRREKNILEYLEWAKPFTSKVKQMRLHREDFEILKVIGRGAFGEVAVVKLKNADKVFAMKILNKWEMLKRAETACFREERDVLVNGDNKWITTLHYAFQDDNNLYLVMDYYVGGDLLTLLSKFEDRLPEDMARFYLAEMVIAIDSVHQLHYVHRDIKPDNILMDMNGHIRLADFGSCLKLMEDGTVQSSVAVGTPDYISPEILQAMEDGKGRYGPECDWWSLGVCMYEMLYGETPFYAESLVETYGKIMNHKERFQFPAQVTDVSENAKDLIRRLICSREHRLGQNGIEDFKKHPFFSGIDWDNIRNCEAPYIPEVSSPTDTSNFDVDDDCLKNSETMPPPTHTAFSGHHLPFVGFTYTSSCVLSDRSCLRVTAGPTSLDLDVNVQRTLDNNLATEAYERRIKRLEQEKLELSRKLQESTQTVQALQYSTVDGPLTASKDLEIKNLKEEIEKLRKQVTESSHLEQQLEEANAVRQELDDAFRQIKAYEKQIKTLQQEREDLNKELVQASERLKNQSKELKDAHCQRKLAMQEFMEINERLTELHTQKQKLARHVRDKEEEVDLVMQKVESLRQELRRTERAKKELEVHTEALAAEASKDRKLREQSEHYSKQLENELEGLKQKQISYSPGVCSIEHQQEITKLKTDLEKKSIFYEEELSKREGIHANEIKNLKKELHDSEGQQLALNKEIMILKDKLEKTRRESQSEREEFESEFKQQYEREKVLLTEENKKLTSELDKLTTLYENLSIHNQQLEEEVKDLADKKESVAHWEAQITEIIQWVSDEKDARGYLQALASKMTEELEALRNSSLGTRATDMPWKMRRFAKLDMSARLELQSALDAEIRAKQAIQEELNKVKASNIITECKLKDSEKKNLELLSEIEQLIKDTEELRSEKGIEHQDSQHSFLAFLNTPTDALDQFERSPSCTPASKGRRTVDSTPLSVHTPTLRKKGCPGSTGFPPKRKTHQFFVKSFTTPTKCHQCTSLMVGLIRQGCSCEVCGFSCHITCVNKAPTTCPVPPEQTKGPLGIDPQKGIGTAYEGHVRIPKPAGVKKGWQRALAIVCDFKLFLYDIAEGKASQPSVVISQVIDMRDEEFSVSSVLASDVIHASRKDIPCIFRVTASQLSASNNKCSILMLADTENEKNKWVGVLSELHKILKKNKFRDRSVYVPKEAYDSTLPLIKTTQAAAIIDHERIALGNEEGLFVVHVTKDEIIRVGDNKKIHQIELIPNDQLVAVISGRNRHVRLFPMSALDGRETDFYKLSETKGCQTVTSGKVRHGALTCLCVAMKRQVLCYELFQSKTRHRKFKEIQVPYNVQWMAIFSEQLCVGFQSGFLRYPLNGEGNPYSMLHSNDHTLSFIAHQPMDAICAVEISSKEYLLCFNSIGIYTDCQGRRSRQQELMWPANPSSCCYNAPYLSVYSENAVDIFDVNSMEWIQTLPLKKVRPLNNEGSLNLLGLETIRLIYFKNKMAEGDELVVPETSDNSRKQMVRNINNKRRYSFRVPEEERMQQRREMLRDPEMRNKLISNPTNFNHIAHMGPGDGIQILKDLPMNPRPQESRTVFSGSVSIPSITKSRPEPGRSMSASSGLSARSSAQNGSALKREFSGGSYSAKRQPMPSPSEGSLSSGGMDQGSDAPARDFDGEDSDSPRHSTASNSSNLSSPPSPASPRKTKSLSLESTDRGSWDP

| Compound | inhibition [1] [%] | inhibition [2] [%] | inhibition [3] [%] | inhibition [4] [%] | inhibition [5] [%] | inhibition [6] [%] | inhibition [7] [%] | inhibition [8] [%] | inhibition [9] [%] | inhibition [10] [%] | inhibition [11] [%] | inhibition [12] [%] | inhibition [13] [%] | inhibition [14] [%] | inhibition [15] [%] | inhibition [16] [%] | inhibition [17] [%] | inhibition [18] [%] | inhibition [19] [%] | inhibition [20] [%] |
| --- | --- | --- | --- | --- | --- | --- | --- | --- | --- | --- | --- | --- | --- | --- | --- | --- | --- | --- | --- | --- |
| CCN1CCC(CC(=O)Nc2n[nH]c3nnc(-c4cccc(F)c4F)cc23)CC1 | -3.37 | 0.57 | 0.12 | 0.92 | 0.93 | -0.87 | 2.22 | 1.55 | 0.65 | 0.08 | 1.89 | 1.6 | 3.23 | 0.66 | 1.58 | 2.14 | 0.03 | 1.63 | 3.3 | 3.44 |
| CN1CCC(n2cnc(-c3ccc(F)cc3)c2-c2ccnc(N)n2)CC1 | 1.47 | 1.4 | -1.13 | 1.3 | 0.55 | 2.23 | 0.42 | 3.67 | -0.73 | 1.36 | 3.73 | 3.06 | 7.95 | 1.23 | 10.6 | 0.83 | 7.02 | 3.71 | 4.79 | 0.37 |
| COc1ccc(-c2oc3ncnc(N)c3c2-c2ccc(NC(=O)Nc3cc(C(F)(F)F)ccc3F)cc2)cc1 | 0.52 | 6.52 | 0.63 | 1.86 | 5.16 | 16.1 | 4.9 | 24.2 | 11.7 | 68.2 | 1.13 | 3.34 | 4.14 | 0.71 | 1.62 | 3.38 | 6.16 | 6.58 | 5.99 | 1.64 |
| COc1ccc2c(-c3ccnc(Nc4cccc(OC(F)(F)F)c4)n3)cnn2n1 | -0.42 | 2.27 | 0.42 | -0.61 | 4.58 | 4.54 | 2.99 | 7.19 | 3.11 | 3.7 | 1.72 | 1.61 | 3.17 | 1.34 | 12.7 | 0.08 | 3.07 | 6.47 | 6.9 | 5.4 |
| Clc1ccc(-c2nn3ncccc3c2-c2ccnc(Nc3ccccc3)n2)cc1 | -0.06 | 0.52 | 0.76 | 1.28 | 0.64 | 2.07 | 1 | 2.91 | 0.57 | -0.24 | 0.53 | 1.67 | 2.52 | 1.23 | -0.09 | 0.65 | 1.93 | -0.59 | -0.77 | -1.17 |
| CCN(CC)S(=O)(=O)c1ccc(OC)c(Nc2ncc(-c3ccccc3)o2)c1 | 1.92 | 0.2 | -0.21 | -0.04 | 3.03 | 6.51 | 0.54 | 1.06 | 1.32 | 0.49 | 1.9 | 0.79 | 1.82 | 0.46 | 1.64 | 1.38 | 1.74 | 3.12 | 0.58 | 0.29 |
| COc1ccc(-c2cc3c(N)ncnc3o2)cc1 | 1.37 | -2.67 | 1.33 | -0.07 | -2.51 | -3.04 | -0.05 | -0.35 | -0.5 | -0.54 | -0.95 | -0.06 | 0.18 | -0.88 | 3 | -0.74 | -2.12 | -4.39 | -1.49 | 0.2 |
| CCn1c(-c2nonc2N)nc2c(C#CC(C)(C)O)ncc(OC3CCNCC3)c21 | 8.47 | 33.8 | 2.8 | 22.5 | 2.46 | 11.8 | 3.66 | 14.9 | 4.92 | 26.5 | 2.52 | 62.4 | 89.9 | 3.68 | 30.4 | 41.8 | 73.2 | 89.7 | 99.9 | 35.1 |
| O=C(Nc1n[nH]c2cc(-c3ccc(F)cc3)ccc12)C1CC1 | 0.19 | 0.87 | 0.84 | 5.66 | 13.8 | 13.6 | 6.38 | 8.25 | 2 | 2.94 | 1.87 | 1.56 | 5.1 | 0.82 | 2.18 | 2.92 | 6.56 | 3.22 | 6.59 | 3.26 |
| Fc1cccc(COc2ccc(Nc3ncnc4sc(-c5ccco5)cc34)cc2Cl)c1 | -3.73 | -2.22 | -0.66 | -0.82 | 8.97 | 7.53 | 2.45 | 1.61 | 1.01 | 1.47 | -0.87 | 0.8 | 1.84 | 1.33 | 1.21 | 0.29 | -3.68 | 5.34 | 4.83 | 1.52 |
| [O-][S+]1CCN(Cc2ccc(-c3ccc4ncnc(Nc5ccc(OCc6cccc(F)c6)c(Cl)c5)c4c3)o2)CC1 | -1.31 | -1.3 | -0.28 | -0.43 | 3.5 | 3.71 | 3.38 | 4.98 | 2.86 | 3.84 | 4.4 | 2.27 | 3.13 | 1.17 | 1.29 | -0.91 | 1.67 | 2.12 | 4.25 | 3.03 |
| CCn1cc(-c2ccnc3[nH]ccc23)c(-c2cccc(NC(=O)Nc3ccc(OCc4ccccc4)cc3)c2)n1 | -4.2 | 4.85 | -0.78 | -0.56 | -0.53 | -2.01 | 1.02 | 0.39 | -0.04 | -0.6 | -1.57 | 4.08 | 5.34 | 1.25 | 2.76 | 0.5 | 1.43 | -2.7 | 1.78 | 0.3 |
| CN(C)CCOc1ccc(-c2nc(-c3ccncc3)c(-c3ccc4c(c3)CC/C4=N\O)[nH]2)cc1 | -0.58 | 0.77 | 0.46 | 0.41 | 3.39 | 7.59 | 2.36 | 4.48 | 1.37 | 1.71 | 0.77 | 1.46 | 4.29 | 0.58 | 1.61 | 1.27 | 11.9 | 1.48 | 3.32 | 1.85 |
| CN1CCC(n2cnc(-c3ccc(F)cc3)c2-c2ccnc(Nc3ccccc3)n2)CC1 | 0.81 | 10.7 | 1.12 | 2.04 | 1.99 | 3.4 | 1.72 | 3.56 | 0.19 | 1.05 | 3.8 | 2.92 | 16.7 | 19.4 | 65.2 | 16.1 | 51 | 2.14 | 2.72 | 5.68 |

From ChEMBL document CHEMBL1961873, “Compounds: GSK PKIS; Assays: Nanosyn kinase panel” (2012)
